This assay addresses Vasopressin V1b receptor (Homo sapiens) (UniProt P47901). The assay can be described thus: Counterscreen Concentration-Response Assay for Antagonists of the Neuropeptide S Receptor: Vasopressin Receptor Calcium Signal Transduction. The settings on record: CHO-AVPR1B, vasopressin-stimulated calcium fluorescence, FDSS. The source says:
NIH Chemical Genomics Center [NCGC] NIH Molecular Libraries Probe Production centers Network [MLPCN] MLPCN Grant: X01-DA026210-01 Assay Submitter (PI): Heilig, Markus Alexander NCGC Assay Overview: Neuropeptide S receptor (NPSR), previously known as GPR154, is a recently de-orphanized G protein coupled receptor. Its endogenous ligand is the 20 amino acids peptide Neuropeptide S (NPS). […] NPS and its receptor are found in various tissues. Specifically they are highly expressed in brain areas that have been implicated in modulation of arousal, stress and anxiety. […] This change in intracellular calcium can be detected using a calcium indicator dye on a calcium imaging plate reader system (FDSS). […]
NCGC Assay Protocol Summary: A Chinese hamster ovary (CHO) cell line stably expressing human vasopressin receptor (AVPR1B) was maintained in F-12 Kaighn's media (Invitrogen, Carlsbad, CA, 21127) supplemented with 10 % FBS, 100 units/ml penicillin, 100 ug/ml streptomycin and 250 ug/ml geneticin at 37C, 5% CO2 in a humidified atmosphere. […] The assay was performed on a FDSS-7000 kinetic plate reader in 1536-well format. The maximums of kinetic fluorescence responses were converted into text files using the instrument's software data export utility. […] AC50 values were determined from concentration-response data modeled with the standard Hill equation. […]
(The purpose of a counterscreen is to sort out artefacts and off-target activity.)

Results filed as inconclusive are left out. Unmarked numbers belong to inactive results. The call rests on the fitted dose curve; in most records, active means well fitted curve in the direction sought with a large enough effect; inconclusive means small, poorly fitted or top-dose-only effect, or another doubt; inactive means no such curve, though single readings can be large or run the other way.

Chain of Vasopressin V1b receptor (Homo sapiens) (P47901 whole entry, looked up): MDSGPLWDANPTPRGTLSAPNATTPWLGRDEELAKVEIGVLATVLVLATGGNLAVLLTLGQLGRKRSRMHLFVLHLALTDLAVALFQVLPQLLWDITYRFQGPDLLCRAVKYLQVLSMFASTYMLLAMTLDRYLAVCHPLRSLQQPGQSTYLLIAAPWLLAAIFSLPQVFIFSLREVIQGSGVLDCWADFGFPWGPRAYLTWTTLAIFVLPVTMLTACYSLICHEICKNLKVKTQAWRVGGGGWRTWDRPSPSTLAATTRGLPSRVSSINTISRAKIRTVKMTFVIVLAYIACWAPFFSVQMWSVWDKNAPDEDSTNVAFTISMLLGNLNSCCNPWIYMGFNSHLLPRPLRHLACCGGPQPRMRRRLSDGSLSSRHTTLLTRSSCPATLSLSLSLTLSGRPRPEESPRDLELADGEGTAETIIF

On to `Cc1c(P(=S)(c2ccccc2)c2ccccc2)[n+]2ccccc2n1C`, for which the max response is 7.72%.

The values above are taken from PubChem BioAssay AID2570 (National Center for Advancing Translational Sciences (NCATS), 2010).
